Inconclusive results are not listed. Where a call stands in place of a potency, no number is given. Active and inactive are the calls of the source. Calls follow the shape of the dose curve; as a rule, active = well fitted curve in the direction sought with a large enough effect; inconclusive = small, poorly fitted or top-dose-only effect, or another doubt; inactive = no such curve, though single readings can be large; an effect the other way counts as inactive or inconclusive.

In PubChem BioAssay (NCATS) one finds Potency and outcome data, which are given here for 15 compounds.

For test [1], the target named is Luciferin 4-monooxygenase (Photinus pyralis) (UniProt P08659). Description: Biochemical firefly luciferase enzyme assay for NPC (AID 624030). Also: nearly all actives have a fitted effect of over 70% in size. Also: potency is read from the fitted curve at half-maximal effect. Put shortly: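 Direct inhibition of firefly luciferase enzyme (10 nM final, 50 mM Tris Acetate) assessed by luminescence within 5 minutes. Percent activity scaled between DMSO and PTC124 positive control, with concentration-effect curves classified by fit quality and response.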

Test [2] concerns the target Voltage-gated inwardly rectifying potassium channel KCNH2 (Homo sapiens) (UniProt Q12809). Description: qHTS Assay for Small Molecule Inhibitors of the Human hERG Channel Activity (AID 588834).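 Also: top concentration of the series differs between compounds; lower thallium flux fluorescence means stronger hERG block; nearly all actives have a fitted effect of over 50% in size.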 Put shortly:
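In hERG-transduced U2OS cells, dye-loaded for 1 hr at room temperature in dark, test compounds incubated 10 min at 37 °C before thallium stimulation. AC50 values derived by Hill modelling of concentration-response.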

The nature of test [3]: S16 Schwann cell viability assay (CellTiter-Glo assay) (AID 624031).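 Also: native untransfected S16 rat Schwann cells; cellular ATP luminescence as a viability measure; series mostly up to about 58 µM; nearly all actives have a fitted effect of over 70% in size.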 Put shortly:
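Following overnight culture in 10% FBS DMEM, parental S16 rat Schwann cells are dosed for 24 h at 37 °C. Viability is read as CellTiter-Glo luminescence and expressed as % activity relative to DMSO (0%) and no-cell wells.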
In general terms: In ATP-based viability assays light output follows the ATP content of the culture.

Sequence of Luciferin 4-monooxygenase (Photinus pyralis) (P08659 whole entry, looked up): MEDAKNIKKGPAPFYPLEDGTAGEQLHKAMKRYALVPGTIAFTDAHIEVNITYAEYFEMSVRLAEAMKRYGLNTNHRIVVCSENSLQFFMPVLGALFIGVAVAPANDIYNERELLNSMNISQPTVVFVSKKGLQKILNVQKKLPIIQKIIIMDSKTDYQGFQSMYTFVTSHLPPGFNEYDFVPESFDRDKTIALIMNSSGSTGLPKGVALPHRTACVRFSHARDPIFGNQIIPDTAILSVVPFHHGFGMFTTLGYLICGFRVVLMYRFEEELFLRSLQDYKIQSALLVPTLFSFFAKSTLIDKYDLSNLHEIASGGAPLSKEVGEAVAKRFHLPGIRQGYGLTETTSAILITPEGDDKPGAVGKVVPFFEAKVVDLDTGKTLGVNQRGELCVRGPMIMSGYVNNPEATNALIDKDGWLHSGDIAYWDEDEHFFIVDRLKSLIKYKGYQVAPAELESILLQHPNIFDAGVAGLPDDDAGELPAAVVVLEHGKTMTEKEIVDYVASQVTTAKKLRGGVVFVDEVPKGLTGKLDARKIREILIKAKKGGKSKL
Sequence of Voltage-gated inwardly rectifying potassium channel KCNH2 (Homo sapiens) (Q12809 whole entry, looked up): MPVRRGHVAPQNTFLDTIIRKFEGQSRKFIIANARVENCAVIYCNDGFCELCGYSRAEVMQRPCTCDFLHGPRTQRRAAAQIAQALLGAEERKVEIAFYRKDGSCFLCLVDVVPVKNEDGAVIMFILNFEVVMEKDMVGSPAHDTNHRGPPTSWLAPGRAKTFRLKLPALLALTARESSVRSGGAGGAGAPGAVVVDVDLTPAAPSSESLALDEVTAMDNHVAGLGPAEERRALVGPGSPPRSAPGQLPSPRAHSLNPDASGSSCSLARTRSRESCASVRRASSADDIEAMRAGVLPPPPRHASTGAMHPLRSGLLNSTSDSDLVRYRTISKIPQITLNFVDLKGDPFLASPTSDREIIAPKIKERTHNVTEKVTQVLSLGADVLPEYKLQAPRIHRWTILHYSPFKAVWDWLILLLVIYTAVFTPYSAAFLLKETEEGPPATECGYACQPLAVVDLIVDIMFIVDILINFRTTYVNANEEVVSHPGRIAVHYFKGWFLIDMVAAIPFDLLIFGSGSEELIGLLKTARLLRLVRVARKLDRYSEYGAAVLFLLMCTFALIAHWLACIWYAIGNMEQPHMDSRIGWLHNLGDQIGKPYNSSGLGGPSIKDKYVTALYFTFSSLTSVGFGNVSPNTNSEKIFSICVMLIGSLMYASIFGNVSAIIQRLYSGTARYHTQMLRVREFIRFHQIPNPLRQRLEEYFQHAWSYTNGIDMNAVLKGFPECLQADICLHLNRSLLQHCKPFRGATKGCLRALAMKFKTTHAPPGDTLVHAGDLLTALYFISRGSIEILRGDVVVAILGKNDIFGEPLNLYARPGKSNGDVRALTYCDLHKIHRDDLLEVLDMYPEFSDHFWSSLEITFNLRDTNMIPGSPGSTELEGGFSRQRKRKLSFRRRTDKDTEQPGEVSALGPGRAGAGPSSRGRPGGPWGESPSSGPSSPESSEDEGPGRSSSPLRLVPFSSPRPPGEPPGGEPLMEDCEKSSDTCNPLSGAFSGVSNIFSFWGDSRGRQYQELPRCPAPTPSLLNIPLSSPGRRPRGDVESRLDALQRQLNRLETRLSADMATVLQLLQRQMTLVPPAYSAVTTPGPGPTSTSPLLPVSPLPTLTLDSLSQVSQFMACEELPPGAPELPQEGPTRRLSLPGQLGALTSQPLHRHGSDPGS

For the compound `COc1ccccc1Oc1c(NS(=O)(=O)c2ccc(C(C)(C)C)cc2)nc(-c2ncccn2)nc1OCCO`, the Potency entry in test [1] is “inactive”.

Turning to `Nc1ccncc1N`, the Potency entry in test [2] and in test [1] was “inactive” throughout. Besides, the compound was classed as inactive in test [3].

Regarding `Nc1ccc(C(=O)Oc2ccccc2)c(O)c1`, in test [2], the Potency entry was “inactive”. In test [1], the Potency was 6.42 µM (active). The outcome in test [3] was inactive.

`Cc1cc(NC(=O)C2=C(O)c3ccccc3S(=O)(=O)N2C)no1`: the Potency result in test [2] and in test [1] was “inactive” throughout. Also, the call in test [3] was inactive.

As for `CN/C(=C\[N+](=O)[O-])NCCSCc1csc(CN(C)C)n1`, the Potency entry in test [2] and in test [1] was “inactive” each time.

On to `Nc1ncnc2c1ncn2[C@@H]1O[C@H](COP(=O)(O)O)[C@@H](O)[C@H]1O`, for which the Potency result in test [2] and in test [1] was “inactive” throughout. Further, the compound was classed as inactive in test [3].

For the compound `O[C@@H]1CO[C@H]2[C@@H]1OC[C@@H]2O`, the Potency result in test [2] and in test [1] was “inactive” in each case. Besides, the outcome in test [3] was inactive.

On to `NC(=O)CC[C@@H](N)C(=O)O`, for which the Potency entry in test [2] and in test [1] was “inactive” throughout. Besides, the compound was called inactive in test [3].

Consider `CC(C)c1cc2c(cc1S(=O)(=O)O)[C@@]1(C)CCC[C@@](C)(C(=O)O)[C@@H]1CC2`, for which the Potency entry in test [2] and in test [1] was “inactive” each time. The compound was classed as inactive in test [3].

As to `COc1ccccc1OC(=O)Oc1ccccc1OC`, the Potency entry in test [2] and in test [1] was “inactive” in each case. Also, in test [3], the compound was classed as inactive.

`CC(=O)SC[C@@H](Cc1ccccc1)C(=O)NCC(=O)OCc1ccccc1`: the Potency entry in test [2] and in test [1] was “inactive” in each case. Further, the compound was classed as inactive in test [3].

For `COc1ccc(C(=O)N2CCN(CC(=O)N3CCOCC3)CC2)cc1`, the Potency entry in test [2] and in test [1] was “inactive” each time. Further, in test [3], the outcome was inactive.

`CCCCCCCCCCOc1cc2c(=O)c(C(=O)OCC)c[nH]c2cc1OCC`: the Potency result in test [2] and in test [1] was “inactive” throughout.

On to `CCOC(=O)c1cccnc1`, for which the Potency entry in test [2] and in test [1] was “inactive” throughout. Further, the call in test [3] was inactive.

As for `C[N+](C)(C)CC[N+]1(C)Cc2c(Cl)c(Cl)c(Cl)c(Cl)c2C1`, the Potency entry in test [2] and in test [1] was “inactive” throughout. The outcome in test [3] was inactive.
